According to the supplement of paper PMC6555819:

Experiments:
Experiment in all cases: PBM binding z-score (relative to random genomic background probes); higher = stronger binding; sequences stand for … in GC…GCGATTGACAGCGTAGAATGAAGG
[1] = test system: FXR:RXRa (NR concentration 270 nM, RXRa partner concentration 90 nM)
Method in brief: (§1)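 Custom Agilent 4×180K protein-binding microarrays carried double-stranded probes. Their 34-nt variable regions held direct-repeat seeds, single-nucleotide variants, half-site ablations and random human genomic background sequences. Arrays were incubated 1 h with ligand-free nuclear receptor dimers in PBS pH 7.4, 2% milk, 0.02% Triton X-100, 1 mM DTT, 0.2 mg/mL BSA and 0.4 mg/ml salmon testes DNA. Antibodies against each partner (one per run) detected binding, and scanned fluorescence was regression-normalized. Binding z-scores use random background probes as reference.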

[2] = test system: LXRa:RXRa (NR concentration 270 nM, RXRa partner concentration 90 nM)
Method in brief: as §1

[3] = test system: LXRa homodimer (NR concentration 270 nM)
Method in brief: as §1

[4] = test system: LXRb:RXRa (NR concentration 270 nM, RXRa partner concentration 90 nM)
Method in brief: as §1

[5] = test system: LXRb homodimer (NR concentration 270 nM)
Method in brief: as §1

[6] = test system: PPARa:RXRa (NR concentration 270 nM, RXRa partner concentration 90 nM)
Method in brief: as §1

[7] = test system: PPARg:RXRa (NR concentration 180 nM, RXRa partner concentration 90 nM)
Method in brief: as §1

[8] = test system: PPARg:RXRa 270nM:90nM, anti-RXR (NR concentration 270 nM, RXRa partner concentration 90 nM)
Method in brief: as §1

[9] = test system: PPARg:RXRa 30nM:10nM, anti-RXR (NR concentration 30 nM, RXRa partner concentration 10 nM)
Method in brief: as §1

[10] = test system: PPARg:RXRa 90nM:30nM, anti-RXR (NR concentration 90 nM, RXRa partner concentration 30 nM)
Method in brief: as §1

[11] = test system: PPARg:RXRa DBDmut IVT, anti-RXR (DBD mutation: RXRa K156A/R161A, NR concentration 270 nM, RXRa partner concentration 90 nM)
Method in brief: as §1

[12] = test system: PPARg:RXRa IVT, anti-PPARg (NR concentration 270 nM, RXRa partner concentration 90 nM)
Method in brief: as §1

[13] = test system: PPARg DBDmut:RXRa IVT, anti-PPARg (DBD mutation: PPARg1 K132A/R137A, NR concentration 270 nM, RXRa partner concentration 90 nM)
Method in brief: as §1

[14] = test system: PPARg DBDmut IVT, anti-PPARg (DBD mutation: PPARg1 K132A/R137A, NR concentration 270 nM)
Method in brief: as §1

[15] = test system: PPARg homodimer (NR concentration 180 nM)
Method in brief: as §1

[16] = test system: PXR:RXRa (NR concentration 270 nM, RXRa partner concentration 90 nM)
Method in brief: as §1

[17] = test system: PXR homodimer (NR concentration 270 nM)
Method in brief: as §1

[18] = test system: RARa:RXR (NR concentration 270 nM, RXRa partner concentration 90 nM)
Method in brief: as §1

[19] = test system: RARa homodimer (NR concentration 270 nM)
Method in brief: as §1

[20] = test system: RARb:RXRa (NR concentration 270 nM, RXRa partner concentration 90 nM)
Method in brief: as §1

Sequence	PBM binding z-score [1]	PBM binding z-score [2]	PBM binding z-score [3]	PBM binding z-score [4]	PBM binding z-score [5]	PBM binding z-score [6]	PBM binding z-score [7]	PBM binding z-score [8]	PBM binding z-score [9]	PBM binding z-score [10]	PBM binding z-score [11]	PBM binding z-score [12]	PBM binding z-score [13]	PBM binding z-score [14]	PBM binding z-score [15]	PBM binding z-score [16]	PBM binding z-score [17]	PBM binding z-score [18]	PBM binding z-score [19]	PBM binding z-score [20]
CCTCGGAGGACAGAATGTCAGAGCTGTCCGCTTT	-0.31	-0.467	-0.713	-1.01	-0.428	-0.27	-0.416	-0.901	-0.655	-1.09	-0.17	-1.04	-1.38	-1.68	0.0941	-0.762	-0.458	-0.687	-0.242	0.241
CCGACTGGGGCAGAAAGGTTACCGTACCATCCGG	0.26	0.695	-0.0357	1.01	-1.05	2.4	1.54	2.95	0.724	2.38	1.72	2.39	-1.2	-1.01	0.541	1.02	-0.429	1.79	-0.282	1.84
ACAGACAGGTGACTGAAGGTAACTCAGCTGGACG	0.0674	0.59	-0.72	-0.364	-1.02	0.299	0.781	0.364	-0.0254	0.262	0.539	0.434	0.745	-0.576	-0.875	-0.321	-0.503	0.0913	-0.597	0.563
ACTAGCAGGCAAAGGGTCACTCAAGATTAGTCCG	2.62	2.93	0.422	2.94	-0.218	4.2	5.28	5.86	4.68	6.43	0.313	2.76	-0.0407	-1.05	2.82	3.4	0.241	4.35	1.42	3.42
TTACCAAGGTTAAGGTCGTTGATCCCTCTGTAGA	4.22	4.15	0.608	2.66	-0.123	3.38	1.85	3.34	1.44	2.99	0.95	2.15	0.246	0.342	1.05	3.04	1.3	3.04	-0.0492	3.04
CCTTACGGGTCACCAGGTTATAGCACGACGAGCG	5.57	4.07	0.342	3.43	0.0793	5.41	6.15	6.21	2.59	4.99	3.46	5.18	0.0764	-0.404	2.34	3.72	-0.0319	4.62	1.27	4.27
CAAACTAGGACACAGAGGTCAAAGTCCGTGCGTA	5.53	5.78	6.08	5.13	1.79	5.73	6.63	5.99	3.64	5.73	6.49	6.69	3.32	2.78	5.68	6.16	7.13	6.38	1.48	4.28
CAAACTACGTCAAGGTCAAAGTCGGTTTGTGCCA	4.66	4.23	2.86	3.54	1.01	4.35	1.43	2.55	0.626	1.7	0.822	1.93	0.681	0.932	2.33	4.63	2.94	4.28	0.409	4.04
TTACCACGGTGAAGGTCGTTGATCCCTCTGTAGA	1.28	1.71	0.151	1.26	-0.41	1.57	0.322	1.94	0.678	1.24	0.157	1.1	-0.118	-0.0664	0.191	1.13	0.169	1.59	-0.497	1.17
AGAATGAGGTTCTACGTAGATCAGGGAAGAAAGT	-0.522	-0.707	-0.69	-0.345	-0.624	-0.336	0.146	-0.165	-0.125	-0.13	0.0808	0.054	0.621	0.606	-0.411	-0.126	0.193	-0.0619	-0.303	-0.407
ATTTGTAGGTTAAGGGTCATTCAGGTTGGTTCGC	5.48	5.5	4.38	4.97	2.76	6.21	11.5	9.95	11.8	12.1	6.4	7.15	4.62	2.85	7.55	5.87	3.82	6.91	4.5	3.9
GCTGGTTGGTCAGTAAAAGGTCACACACCGGTCG	3.32	4.46	4.47	4.09	1.04	4.38	2.91	4.89	2.71	4.59	0.091	2.51	0.438	0.205	3.78	5.07	1.42	6.03	2.87	4.3
TCATAGAGGTAATACAGGTGAAAGTCGGCATCTA	0.717	1.43	-0.283	0.754	-0.377	1.85	0.997	1.86	3.1	2.46	2.41	1.82	0.716	0.411	0.49	0.522	-0.0711	1.04	0.214	0.478
